The target of test [1] is Acetylcholinesterase (Homo sapiens) (UniProt P22303). Briefly: Acetylcholinesterase (AChE) small molecule antagonists: colormetric cell-based qHTS assay (AID 1347395). Note: nearly all actives have a fitted effect of over 30% in size. A digest of the protocol:
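Homogeneous whole-cell format. SH-SY5Y cells seeded overnight, dosed with compound (30 min, 37 C, 5% CO2), then given DTNB/acetylthiocholine cocktail for 90 min at 37 C; colorimetric signal.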
For orientation: qHTS replaces the single test concentration by a dilution series.

Test [2] shares this target. Briefly: Acetylcholinesterase (AChE) small molecule antagonists: enzyme-based qHTS assay (AID 1347397). Note: nearly all actives have a fitted effect of over 55% in size. To be noted: Potency: AChE enzyme activity inhibition; outcome: AChE enzyme activity inhibition. The method, boiled down: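 Compound or DMSO vehicle was pin-transferred onto recombinant human AChE (50 mU/mL as dispensed) and left 30 min at room temperature. Acetylthiocholine with DTNB then started the reaction, read colorimetrically 10 min later.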

Test [3] shares this target. Nature of the test: Acetylcholinesterase (AChE) small molecule antagonists: fluorescence cell-based qHTS assay (AID 1347398). Note: nearly all actives have a fitted effect of over 50% in size. To be noted: Potency: AChE activity; outcome: AChE activity. The method, boiled down: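 Using neuroblastoma SH-SY5Y cells as the enzyme source, test chemicals are preincubated 30 min at 37 C; AChE-driven acetylthiocholine cleavage is then quantified by thiocholine-dependent Thiolite Green fluorescence after 40 min at room temperature.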

Values without a mark were called inactive. Inconclusive results are not listed. Activity calls are given as the source filed them. Calls come from the whole dose curve.
Potency is the fitted concentration of half-maximal effect.

Sequence of Acetylcholinesterase (Homo sapiens) (P22303 whole entry, looked up): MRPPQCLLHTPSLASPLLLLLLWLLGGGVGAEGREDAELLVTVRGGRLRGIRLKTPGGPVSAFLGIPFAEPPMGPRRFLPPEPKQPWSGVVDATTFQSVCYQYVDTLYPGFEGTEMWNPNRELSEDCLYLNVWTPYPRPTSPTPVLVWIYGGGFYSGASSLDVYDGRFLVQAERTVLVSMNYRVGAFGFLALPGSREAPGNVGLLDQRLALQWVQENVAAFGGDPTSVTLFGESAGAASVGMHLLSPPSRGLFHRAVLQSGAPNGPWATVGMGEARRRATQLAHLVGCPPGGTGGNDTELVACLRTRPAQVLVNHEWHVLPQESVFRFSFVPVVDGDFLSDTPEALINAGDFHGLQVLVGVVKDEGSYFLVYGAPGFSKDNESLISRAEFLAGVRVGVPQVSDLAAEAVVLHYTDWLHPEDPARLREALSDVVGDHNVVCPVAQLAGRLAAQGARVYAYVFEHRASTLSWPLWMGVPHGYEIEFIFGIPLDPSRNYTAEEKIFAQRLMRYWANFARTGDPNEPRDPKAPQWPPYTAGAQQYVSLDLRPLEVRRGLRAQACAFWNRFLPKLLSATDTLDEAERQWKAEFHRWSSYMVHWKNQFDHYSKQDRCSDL

Take `COc1ccc(CCN(C)CCCC(C#N)(c2ccc(OC)c(OC)c2)C(C)C)cc1OC` (stereo not drawn): the Potency entry in test [1], in test [2] and in test [3] was “inactive” in each case.

As to `O=[N+]([O-])c1cc(C2CCCCC2)c(O)c([N+](=O)[O-])c1`, the Potency result in test [1], in test [2] and in test [3] was “inactive” in each case.

For `CS(=O)(=O)c1ccc([C@@H](O)[C@@H](CF)NC(=O)C(Cl)Cl)cc1`, the Potency result in test [1], in test [2] and in test [3] was “inactive” each time.

As for `O=S(=O)(c1cccc2cnccc12)N1CCCNCC1`, the Potency result in test [1], in test [2] and in test [3] was “inactive” throughout.

On to `CC(C)(C)c1cc(O)c(C(C)(C)C)cc1O`, for which the Potency entry in test [1], in test [2] and in test [3] was “inactive” each time.

For `CNCCCN1c2ccccc2CCc2ccccc21`, the Potency result in test [1], in test [2] and in test [3] was “inactive” throughout.

For `O=C(OCC(O)CO)c1ccccc1Nc1ccnc2c(C(F)(F)F)cccc12` (stereo not drawn), the Potency entry in test [1], in test [2] and in test [3] was “inactive” in each case.

In the case of `Cc1ccc(/C(=C\CN2CCCC2)c2ccccn2)cc1`, the Potency entry in test [1], in test [2] and in test [3] was “inactive” throughout.

Consider `O=C1c2c(O)ccc([N+](=O)[O-])c2C(=O)c2c([N+](=O)[O-])ccc(O)c21`, for which the Potency is 0.789 µM (active) in test [1], 25 µM (active) in test [2] and 8.86 µM (active) in test [3].

Turning to `CC(C(=O)O)c1cccc(C(=O)c2ccccc2)c1` (stereo not drawn), the Potency entry in test [1], in test [2] and in test [3] was “inactive” each time.

For the compound `CO/N=C(/C(=O)N[C@@H]1C(=O)N2C(C(=O)O)=C(Cn3nnc(C)n3)CS[C@H]12)c1csc(N)n1`, the Potency result in test [1], in test [2] and in test [3] was “inactive” in each case.

In the case of `CCCCCCCCCO`, the Potency entry in test [1], in test [2] and in test [3] was “inactive” throughout.

Take `CC(C)NCC(O)COc1ccc(CC(N)=O)cc1` (stereo not drawn): the Potency entry in test [1], in test [2] and in test [3] was “inactive” each time.

As for `CC1(C)[C@H](C(=O)O)N2C(=O)C[C@H]2S1(=O)=O`, the Potency entry in test [1], in test [2] and in test [3] was “inactive” each time.

For the compound `COCCCOc1cc(C[C@@H](C[C@H](N)[C@@H](O)C[C@H](C(=O)NCC(C)(C)C(N)=O)C(C)C)C(C)C)ccc1OC`, the Potency entry in test [1], in test [2] and in test [3] was “inactive” each time.

For `O=C1c2ccccc2C(=O)N1CO`, the Potency result in test [1], in test [2] and in test [3] was “inactive” throughout.

`Cc1ccc2cccnc2c1`: the Potency entry in test [1], in test [2] and in test [3] was “inactive” throughout.

With `N[C@@H](Cc1cc(I)c(O)c(I)c1)C(=O)O`, the Potency entry in test [1], in test [2] and in test [3] was “inactive” in each case.

In the case of `CC(=O)OC(C)C`, the Potency entry in test [1], in test [2] and in test [3] was “inactive” throughout.

As to `CC(C)NC[C@@H](O)COc1ccc(CC(N)=O)cc1`, the Potency result in test [1], in test [2] and in test [3] was “inactive” each time.

As for `O=C1CN(/N=C/c2ccc([N+](=O)[O-])o2)C(=O)N1`, the Potency result in test [1], in test [2] and in test [3] was “inactive” throughout.

For the compound `OC[C@H]1O[C@H](O[C@H]2O[C@H](CO)[C@@H](O)[C@H](O)[C@H]2O)[C@H](O)[C@@H](O)[C@@H]1O`, the Potency entry in test [1], in test [2] and in test [3] was “inactive” throughout.

As for `COc1cc(NCc2ccc3nc(N)nc(N)c3c2C)cc(OC)c1OC`, the results for the Potency in test [1], in test [2] and in test [3] were 8.71 µM (active), 30.9 µM (active) and 3.09 µM (active), respectively.

As to `O=C(O)c1ccc2c(c1)C(=O)OC2=O`, the Potency entry in test [1], in test [2] and in test [3] was “inactive” each time.

On to `CCCCCCC(C)OC(=O)COc1nc(F)c(Cl)c(N)c1Cl` (stereo not drawn), for which the Potency result in test [1], in test [2] and in test [3] was “inactive” throughout.

Consider `Cc1cnc(C(=O)NCCc2ccc(S(=O)(=O)NC(=O)NC3CCCCC3)cc2)cn1`, for which the Potency result in test [1], in test [2] and in test [3] was “inactive” throughout.

As for `CC1=C(C(=O)O)N2C(=O)[C@@H](NC(=O)[C@H](N)c3ccccc3)[C@H]2SC1`, the Potency result in test [1], in test [2] and in test [3] was “inactive” each time.

In the case of `CCCCCCCCOc1ccccc1C(=O)Nc1ccc(C(=O)OCC[N+](C)(CC)CC)cc1`, the results for the Potency in test [1], in test [2] and in test [3] were 24.5 µM (active), 38.9 µM (active) and 12.3 µM (active), respectively.

Regarding `c1coc(CNc2ncnc3nc[nH]c23)c1`, the Potency entry in test [1], in test [2] and in test [3] was “inactive” in each case.

On to `C[N+]1(C)CCC(OC(=O)C(O)(c2ccccc2)C2CCCC2)C1` (stereo not drawn), for which the Potency result in test [1], in test [2] and in test [3] was “inactive” each time.

As for `O=C(O)CCc1nc(-c2ccccc2)c(-c2ccccc2)o1`, the Potency entry in test [1], in test [2] and in test [3] was “inactive” throughout.

`CCCCCCCCCCCCN1CCCCCC1=O`: the Potency result in test [1], in test [2] and in test [3] was “inactive” in each case.

For `CC(C)c1nnc2ccc(-c3ocnc3-c3cc(F)ccc3F)cn12`, the Potency result in test [1], in test [2] and in test [3] was “inactive” in each case.

On to `CCCCCCCCCCCCCC`, for which the Potency entry in test [1], in test [2] and in test [3] was “inactive” each time.

`CCn1nc(C(=O)O)c(=O)c2cc3c(cc21)OCO3`: the Potency result in test [1], in test [2] and in test [3] was “inactive” throughout.

Take `CC[C@]1(O)C[C@@H]2CN(CCc3c([nH]c4ccccc34)[C@@](C(=O)OC)(c3cc4c(cc3OC)N(C)[C@H]3[C@@](O)(C(=O)OC)[C@H](OC(C)=O)[C@]5(CC)C=CCN6CC[C@]43[C@@H]65)C2)C1`: the Potency result in test [1], in test [2] and in test [3] was “inactive” throughout.

The values are drawn from PubChem BioAssay (Tox21).
